Test results from the supplement of paper PMC6555819.

Tests used:
Assay in all cases: PBM binding z-score (relative to random genomic background probes); higher = stronger binding; sequences stand for … in GC…GCGATTGACAGCGTAGAATGAAGG
[1] = system: FXR:RXRa (NR concentration 270 nM, RXRa partner concentration 90 nM)
How it was run: (§1)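 Each nuclear receptor dimer, without ligand, was incubated for 1 h on custom Agilent 4×180K protein-binding microarrays. Binding was detected with antibodies against each partner (one per run), and scanned fluorescence was regression-normalized. The binding z-scores are referenced to random human genomic background probes.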

[2] = system: LXRa:RXRa (NR concentration 270 nM, RXRa partner concentration 90 nM)
How it was run: as §1

[3] = system: LXRa homodimer (NR concentration 270 nM)
How it was run: as §1

[4] = system: LXRb:RXRa (NR concentration 270 nM, RXRa partner concentration 90 nM)
How it was run: as §1

[5] = system: LXRb homodimer (NR concentration 270 nM)
How it was run: as §1

[6] = system: PPARa:RXRa (NR concentration 270 nM, RXRa partner concentration 90 nM)
How it was run: as §1

[7] = system: PPARg:RXRa (NR concentration 180 nM, RXRa partner concentration 90 nM)
How it was run: as §1

[8] = system: PPARg:RXRa 270nM:90nM, anti-RXR (NR concentration 270 nM, RXRa partner concentration 90 nM)
How it was run: as §1

[9] = system: PPARg:RXRa 30nM:10nM, anti-RXR (NR concentration 30 nM, RXRa partner concentration 10 nM)
How it was run: as §1

[10] = system: PPARg:RXRa 90nM:30nM, anti-RXR (NR concentration 90 nM, RXRa partner concentration 30 nM)
How it was run: as §1

[11] = system: PPARg:RXRa DBDmut IVT, anti-RXR (DBD mutation: RXRa K156A/R161A, NR concentration 270 nM, RXRa partner concentration 90 nM)
How it was run: as §1

[12] = system: PPARg:RXRa IVT, anti-PPARg (NR concentration 270 nM, RXRa partner concentration 90 nM)
How it was run: as §1

[13] = system: PPARg DBDmut:RXRa IVT, anti-PPARg (DBD mutation: PPARg1 K132A/R137A, NR concentration 270 nM, RXRa partner concentration 90 nM)
How it was run: as §1

[14] = system: PPARg DBDmut IVT, anti-PPARg (DBD mutation: PPARg1 K132A/R137A, NR concentration 270 nM)
How it was run: as §1

[15] = system: PPARg homodimer (NR concentration 180 nM)
How it was run: as §1

[16] = system: PXR:RXRa (NR concentration 270 nM, RXRa partner concentration 90 nM)
How it was run: as §1

[17] = system: PXR homodimer (NR concentration 270 nM)
How it was run: as §1

[18] = system: RARa:RXR (NR concentration 270 nM, RXRa partner concentration 90 nM)
How it was run: as §1

[19] = system: RARa homodimer (NR concentration 270 nM)
How it was run: as §1

[20] = system: RARb:RXRa (NR concentration 270 nM, RXRa partner concentration 90 nM)
How it was run: as §1

| Sequence | PBM binding z-score [1] | PBM binding z-score [2] | PBM binding z-score [3] | PBM binding z-score [4] | PBM binding z-score [5] | PBM binding z-score [6] | PBM binding z-score [7] | PBM binding z-score [8] | PBM binding z-score [9] | PBM binding z-score [10] | PBM binding z-score [11] | PBM binding z-score [12] | PBM binding z-score [13] | PBM binding z-score [14] | PBM binding z-score [15] | PBM binding z-score [16] | PBM binding z-score [17] | PBM binding z-score [18] | PBM binding z-score [19] | PBM binding z-score [20] |
| --- | --- | --- | --- | --- | --- | --- | --- | --- | --- | --- | --- | --- | --- | --- | --- | --- | --- | --- | --- | --- |
| ATAATGAGGTTACCAAAGATCAGGGAAACGCTTG | 1.8 | 6.12 | 0.166 | 3.15 | 0.596 | 3.37 | 3.17 | 3 | 1.2 | 2.35 | 4.27 | 3.93 | 1.55 | 1.88 | 0.591 | 1.51 | 0.204 | 1.93 | 1.22 | 2.14 |
| GCTACTAGGTCAACTGATGGTCAGCTAAAGCTCG | 4.07 | 3.11 | 0.488 | 2.22 | 0.314 | 4.47 | 7.27 | 6.19 | 3.31 | 5.71 | 8 | 8.03 | 2.65 | 2.15 | 2.57 | 1.75 | -0.307 | 3.07 | 0.12 | 4.25 |
| ATCTCTAGGTAAAGATAGTTTAGTGAATGCAAAT | 0.535 | 0.896 | 0.494 | 0.361 | 0.415 | 0.104 | 0.777 | 0.218 | 0.448 | 0.329 | 1.81 | 2.04 | 1.07 | 0.379 | 0.699 | 0.277 | 0.329 | -0.0138 | 0.933 | 0.0107 |
| CGTCCAAGGTCATAGGAGGTCAGGGAAGACAGAT | 7.91 | 7.63 | 5.15 | 6.25 | 0.687 | 6.17 | 6.03 | 5.99 | 2.83 | 4.83 | 3.02 | 4.92 | 1.73 | 1.82 | 5.03 | 6.9 | 3.35 | 6.79 | 2.46 | 5.31 |
| ATCTCTAGGTAAGACTCTGTTCAGTGAAGAACGC | 0.455 | 0.64 | 0.527 | 0.145 | 0.866 | 0.0687 | 0.000617 | 0.133 | 0.343 | 0.426 | 2.14 | 1.19 | 0.717 | 0.753 | 0.889 | -0.0649 | 0.53 | 0.421 | 1.18 | 0.151 |
| CTTTACGGGTCACGAGGTTATAGCACGACGAGCG | 7.21 | 5.4 | 1.34 | 4.38 | 0.444 | 6.35 | 8.06 | 7.02 | 4.31 | 6.25 | 5.55 | 6.46 | 1.86 | 2.29 | 2.93 | 4.96 | 0.279 | 6.19 | 0.513 | 4.81 |
| TCTTGTAGATCAATAAAGGTTAAGAAAGTGCGCT | 1.03 | 4.33 | 0.774 | 2.36 | 0.274 | 2.32 | 0.49 | 2.26 | 2.99 | 2.82 | 2.1 | 1.29 | 0.661 | 1.24 | 1.33 | 3.04 | 0.584 | 2.3 | 1.6 | 1.53 |
| TAGCCTAGGTCATTCGGCCAGTATAGTACGCATC | 4.5 | 3.51 | 1.18 | 2.52 | 0.814 | 3.48 | 2.78 | 2.43 | 0.539 | 1.55 | 1.85 | 2.83 | -0.386 | -0.398 | 0.361 | 1.39 | -0.455 | 2 | -0.658 | 3.6 |
| GGAACGAGGGTATTCGAGTTGATAGCATGGCGAT | 0.27 | 2.1 | -0.446 | -0.313 | -1.2 | -0.309 | 0.371 | -0.244 | -0.476 | -0.646 | 0.383 | 0.201 | -0.0387 | -0.595 | -0.648 | 1.19 | -0.17 | 0.11 | -0.18 | -0.145 |
| CCTACTGGGCCAAGGTAATTGATCAGTCAAAGCA | -0.458 | -0.478 | -0.526 | -0.461 | -0.835 | 0.508 | 0.767 | 1.22 | 0.0282 | 0.531 | 4.09 | 3.56 | -0.62 | -0.619 | -0.616 | -0.363 | -0.674 | 0.0953 | -0.936 | 0.0612 |
| ACTTACGGGTCAACGTGGTTATAGCACGCGTATA | 6.4 | 4.01 | 0.422 | 3.75 | 0.534 | 5.52 | 5.08 | 5.39 | 1.88 | 4.03 | 3.4 | 3.77 | 1.64 | 1.34 | 2.74 | 3.45 | 0.0483 | 4.28 | 1.23 | 4.02 |
| ATATCTAGGTAAAGATAGTTCAGTGAATGCAAAT | 0.0166 | 3.97 | 0.545 | 0.556 | 0.365 | 2.2 | 3.15 | 1.99 | 1 | 1.6 | 5.82 | 5.59 | 2.76 | 1.53 | 1.12 | 0.896 | 0.584 | 0.384 | 0.705 | 0.775 |
| CATCAAAGTTCAAGGTAACGTAACAGAAAGCAGC | 6.68 | 5.7 | 3.88 | 3.79 | 2.13 | 4.66 | 3.59 | 4 | 1.71 | 2.82 | 0.753 | 1.84 | 1.29 | 1.96 | 2.92 | 4.19 | 2.76 | 3.44 | 2.21 | 5.31 |
| ATAGGTAGGTTAAGGGTCATTCAGGTTGGTTCGC | 5.35 | 5.02 | 3.31 | 4.83 | 2.47 | 5.86 | 9.73 | 8.69 | 8.35 | 9.51 | 3.71 | 5.35 | 3.33 | 1.88 | 4.75 | 5.63 | 3.61 | 6.1 | 3.3 | 3.83 |
